Measured values from PubChem BioAssay.

What was measured:
[1] = target: Tumor necrosis factor receptor superfamily member 10B (Homo sapiens) (UniProt O14763); experiment: viability loss of caspase-8 NB7 cells with TRAIL – with/without TRAIL, luminescence panel, confirmation (AID 651596); conditions: NB7 neuroblastoma + caspase-8, TRAIL sensitization, NB7 Caspase-8, with TRAIL, mean of runs, at 10 µM, stronger effect = higher value
[2] = as above; conditions: NB7 neuroblastoma + caspase-8, without TRAIL, NB7 Caspase-8, without TRAIL, mean of runs, at 10 µM

Tumor necrosis factor receptor superfamily member 10B (Homo sapiens), sequence (O14763 whole entry, looked up): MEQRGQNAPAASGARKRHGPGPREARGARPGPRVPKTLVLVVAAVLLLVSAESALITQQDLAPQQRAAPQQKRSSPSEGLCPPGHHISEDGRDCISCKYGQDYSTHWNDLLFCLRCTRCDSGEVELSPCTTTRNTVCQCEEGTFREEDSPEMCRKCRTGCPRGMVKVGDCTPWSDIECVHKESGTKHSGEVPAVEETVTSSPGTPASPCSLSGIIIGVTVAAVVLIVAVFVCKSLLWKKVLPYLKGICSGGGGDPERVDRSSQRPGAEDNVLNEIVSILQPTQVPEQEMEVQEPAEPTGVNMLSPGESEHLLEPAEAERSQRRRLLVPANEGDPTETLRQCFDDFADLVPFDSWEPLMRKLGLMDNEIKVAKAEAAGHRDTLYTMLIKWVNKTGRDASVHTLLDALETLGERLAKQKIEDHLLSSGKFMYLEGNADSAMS

| SMILES | activity [1] | activity [2] |
| --- | --- | --- |
| Cc1cc(NC(=O)/C=C/c2ccccc2Cl)n(-c2nc3ccccc3[nH]2)n1 | 78.8% | 82.4% |
| CCOC(=O)c1sc2nc3c(SCC(=O)O)cc(C(=O)c4ccccc4O)cn3c(=O)c2c1C | 49.1% | 42.5% |
| CC(C)Cc1nc2oc3c(Cl)ncnc3c2c2c1CCC2 | 95.9% | 96.4% |
| Cc1ccccc1C(=O)Nc1nnc(SCC(=O)NCc2ccco2)s1 | 61.1% | 58.2% |
| O=C(N/N=C/c1cccnc1)c1ccc2c(c1)OCCO2 | 76.2% | 67% |
| Fc1ccc(-c2nc3n(n2)Cc2ccccc2-3)cc1 | 54% | 55.6% |
| COc1ccccc1/C=C/C(=O)Nc1ccc2c(c1)OCCO2 | 66.6% | 73.5% |
| Cc1ccc(Cl)cc1N1CCN(C(=O)c2noc(C)c2[N+](=O)[O-])CC1 | 99.3% | 97.1% |
| COc1ccccc1-c1cc(C(=O)NC2CCN(C)CC2)c2ccc(Cl)c(C)c2n1 | 89.2% | 86% |
| O=C(NCCN1C(=O)S/C(=C\c2ccc(Cl)c([N+](=O)[O-])c2)C1=O)C1=COCCO1 | 63.1% | 72.9% |
| CCCCn1c(=O)[nH]c(=O)c2c1nc(Cn1ncc(Cl)c(Cl)c1=O)n2CCC | 98.7% | 99% |
| O=C(Nc1ccc2c(c1)OCCO2)c1ccc(Cl)cc1 | 66.3% | 69.5% |
| Nc1c(N(CCC2=CCCCC2)C(=O)COc2ccc(F)cc2)c(=O)[nH]c(=O)n1Cc1ccccc1 | 27.3% | 23% |
| CC(C)c1onc(C(=O)N2CCN(C(c3ccccc3)c3ccccc3)CC2)c1[N+](=O)[O-] | 98.1% | 93.9% |
| COc1cccc(-c2nnc(-c3ccc(C)o3)o2)c1 | 64.9% | 65.2% |
